Assay results published in PubChem BioAssay (NCI).
About 79,000 compounds went through this panel and 15% of them were active in at least one assay; those are over-represented in the sample as a whole. Values without a mark were called inactive. The source made the active and inactive calls. Rule as the data show it: active = growth inhibition above about 70%; inactive = the rest.

Key:
[1] = NCI Yeast Anticancer Drug Screen. Data for the rad50 strain (AID 155);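 also: 0% = growth of vehicle-only cultures of the same strain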; conditions: S. cerevisiae rad50 strain growth inhibition, stronger effect = higher value
Procedure, shortened: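 Readout: growth inhibition relative to vehicle-treated cultures. Compound exposure was carried out in a genetically defined yeast strain deficient in DNA damage repair.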

[2] = NCI Yeast Anticancer Drug Screen. Data for the mec2-1 strain (AID 157); conditions: S. cerevisiae mec2-1 strain, stronger effect = higher value
Procedure, shortened: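 Yeast mec2-1 mutant treated with compound. Readout: growth inhibition vs vehicle controls.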

[3] = NCI Yeast Anticancer Drug Screen. Data for the sgs1 mgt1 strain (AID 161);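 also: 0% = growth of cultures given vehicle only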; conditions: S. cerevisiae sgs1 mgt1 strain, stronger effect = higher value
Procedure, shortened: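 Inhibition of yeast growth, normalised to vehicle-treated controls, is reported for a strain bearing genetic alterations in DNA damage repair.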

[4] = NCI Yeast Anticancer Drug Screen. Data for the cln2 rad14 strain (AID 165);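 also: 0% = growth equal to vehicle treated cultures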; conditions: S. cerevisiae cln2 rad14 strain, stronger effect = higher value
Procedure, shortened: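 cln2 rad14 yeast strain; compound exposure; growth inhibition read vs vehicle controls.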

[5] = NCI Yeast Anticancer Drug Screen. Data for the bub3 strain (AID 167); conditions: S. cerevisiae bub3 mutant strain, stronger effect = higher value
Procedure, shortened: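 Readout: yeast growth inhibition, expressed relative to vehicle-only wells. The test organism is a mutant strain from a panel with lesions in DNA repair or checkpoint genes.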

[6] = NCI Yeast Anticancer Drug Screen. Data for the mlh1 rad18 strain (AID 175); conditions: S. cerevisiae mlh1 rad18 strain growth inhibition, stronger effect = higher value
Procedure, shortened: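 Yeast w/ defined DNA-repair lesions; compound exposure; growth vs vehicle controls → % inhibition.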

[7] = at 5.0 µM (retest, dose inferred, filed as 0.5)
[8] = at 50.0 µM (retest, dose inferred, filed as 5.0)

SMILES	growth inhibition [1, 7]	growth inhibition [1, 8]	growth inhibition ([1]; at 50.0 µM)	growth inhibition [2, 7]	growth inhibition [2, 8]	growth inhibition ([2]; at 50.0 µM)	growth inhibition [3, 7]	growth inhibition [3, 8]	growth inhibition ([3]; at 50.0 µM)	growth inhibition [4, 7]	growth inhibition [4, 8]	growth inhibition ([4]; at 50.0 µM)	growth inhibition [5, 7]	growth inhibition [5, 8]	growth inhibition ([5]; at 50.0 µM)	growth inhibition [6, 7]	growth inhibition [6, 8]	growth inhibition ([6]; at 50.0 µM)
CCS(=O)(=O)c1ccc(NC(=O)OC2CCCCCCC2)cc1	5%	89% (active)	95.8% (active)	16%	86% (active)	80.6% (active)	11%	74% (active)	65.5%	-50%	88% (active)	88.8% (active)	6%	-30%	95.2% (active)	6%	90% (active)	91.6% (active)
CCC/C(=N\O)S(=O)(=O)c1ccc(NN=O)nc1	-18%	-11%	-22.1%	-20%	1%	-26.8%	3%	-11%	-36.1%	-31%	-13%	34.5%	-33%	-18%	-4.4%	-33%	-21%	-28%
COc1cccc2c1C(=O)c1c(O)c3c(c(O)c1C2=O)C[C@@](O)(/C(C)=N\NC=O)C[C@@H]3OC1CC(N)C(O)C(C)O1 (stereo not given in full)	-3%	86% (active)	75% (active)	-1%	45%	49.5%	-4%	38%	72.7% (active)	8%	51%	39.9%	17%	84% (active)	76.5% (active)	4%	90% (active)	76% (active)
Cc1cc(Cc2ccccc2)ccc1O	0%	66%	51.2%	-6%	39%	96.4% (active)	-1%	50%	55.8%	-5%	15%	57.5%	-11%	47%	81% (active)	8%	60%	41%
NC1C(=O)C2CCCCC2C(=O)C1C(=O)c1ccccc1 (stereo not given)	-2%	28%	-0.5%	4%	17%	16.4%	-1%	-6%	23.4%	1%	10%	-55.4%	5%	49%	73.9% (active)	3%	24%	48.1%
O=C1CN(c2cccc(Cl)c2)C(=O)CN1/N=C/c1ccc[nH]1	4%	-3%	98.4% (active)	7%	0%	99.2% (active)	10%	0%	98.7% (active)	2%	-3%	97.9% (active)	1%	-3%	98.3% (active)	-3%	-5%	99% (active)
O=C(c1ccccc1)C(Cl)c1ccccc1 (stereo not given)	9%	99% (active)	91.6% (active)	-12%	99% (active)	95.2% (active)	1%	97% (active)	97.5% (active)	0%	41%	44%	51%	99% (active)	94% (active)	0%	99% (active)	95.2% (active)
CC1=NN(c2ccccc2)C(=O)C1N=Nc1cc(Cl)cc(S(=O)(=O)O)c1O (stereo not given)	59%	99% (active)	66.3%	66%	99% (active)	21.6%	21%	52%	55.7%	21%	30%	29.7%	66%	30%	26.3%	52%	99% (active)	42.5%
CCOC(=O)C(F)C(Br)C(=O)OCC (stereo not given)	22%	98% (active)	90.5% (active)	28%	99% (active)	91.8% (active)	100% (active)	100% (active)	91.5% (active)	98% (active)	98% (active)	89.8% (active)	99% (active)	100% (active)	90.7% (active)	49%	98% (active)	90% (active)
O=[N+]([O-])c1ccc(-c2nc(/C=N/N3CCCCC3)cs2)o1	12%	57%	69.7%	1%	26%	43.5%	17%	76% (active)	84.5% (active)	-7%	32%	42.4%	-1%	3%	15.2%	16%	64%	66.5%
c1ccc2[nH]c(CN(CCN(Cc3nc4ccccc4[nH]3)Cc3nc4ccccc4[nH]3)Cc3nc4ccccc4[nH]3)nc2c1	97% (active)	95% (active)	91.1% (active)	97% (active)	97% (active)	91.5% (active)	99% (active)	96% (active)	91% (active)	99% (active)	94% (active)	90.3% (active)	99% (active)	95% (active)	89% (active)	96% (active)	93% (active)	89.7% (active)
CCCCCCCN1C(=O)c2ccccc2S1(=O)=O	-2%	95% (active)	95.1% (active)	-12%	76% (active)	87.3% (active)	12%	94% (active)	86.2% (active)	-4%	73% (active)	43%	14%	89% (active)	93.5% (active)	39%	96% (active)	84.8% (active)
Cc1ccc(NC(=O)CCc2nnc(N)n2N)cc1	-2%	-5%	-3.55%	-1%	4%	96.5% (active)	-6%	0%	97.5% (active)	0%	5%	93.2% (active)	4%	7%	95% (active)	-4%	-1%	97.2% (active)
COc1ccc(N(C)Sc2ccccc2)cc1	-12%	64%	88.2% (active)	18%	65%	49.1%	-14%	24%	67.1%	9%	63%	35.6%	12%	90% (active)	69.7%	-10%	97% (active)	71.3% (active)
Cc1cc(C)c2c(c1)sc1nncn12	62%	96% (active)	97.9% (active)	57%	96% (active)	97.8% (active)	53%	97% (active)	96% (active)	46%	96% (active)	97.6% (active)	70% (active)	97% (active)	98.9% (active)	93% (active)	97% (active)	98.9% (active)
Clc1ccc(C2=Nc3ccccc3SC(c3ccc(Cl)c(Cl)c3)C2)c(Cl)c1 (stereo not given)	16%	16%	64.2%	12%	12%	49.3%	1%	1%	63.3%	10%	10%	40.8%	9%	9%	70.4% (active)	13%	13%	63.7%
CCNc1nc(C(F)(F)F)nc2nc[nH]c12	3%	-5%	6.15%	1%	4%	-5.75%	-22%	-5%	-20.1%	-5%	0%	92.7% (active)	-4%	-4%	3.4%	-3%	-9%	39.9%
Cc1[nH]c(=O)[nH]c(=S)c1C(=O)NC1C2CCCCC2NC2CCCCC21 (stereo not given)	67%	96% (active)	75.5% (active)	49%	97% (active)	83.3% (active)	49%	97% (active)	76.4% (active)	74% (active)	98% (active)	85% (active)	48%	97% (active)	77.8% (active)	46%	96% (active)	71.9% (active)
Nc1nc(-c2ccc(Cl)cc2)c(N=Nc2ccc(Br)cc2)s1	1%	93% (active)	97.5% (active)	-20%	96% (active)	98% (active)	3%	94% (active)	98.3% (active)	-11%	89% (active)	95.4% (active)	-17%	91% (active)	96.5% (active)	11%	97% (active)	98.5% (active)
CCCCCCCCC1N(C)CCCN1C	-76%	97% (active)	99.5% (active)	-51%	98% (active)	99.6% (active)	-37%	98% (active)	49%	-56%	98% (active)	98.3% (active)	-52%	98% (active)	99% (active)	-102%	98% (active)	99.5% (active)
C=C1CC(C)(COc2ccc3c(C)c(Cl)c(=O)oc3c2)OC1=O (stereo not given)	23%	95% (active)	80% (active)	2%	97% (active)	68.8%	-2%	95% (active)	81% (active)	-15%	92% (active)	76.8% (active)	13%	94% (active)	85.8% (active)	8%	97% (active)	58.6%
CCC(C)Sc1nc2c([nH]1)c(=S)n(C)c(=O)n2C (stereo not given)	9%	39%	87.7% (active)	20%	52%	96% (active)	5%	-19%	96.7% (active)	-3%	17%	23.9%	16%	49%	95.7% (active)	1%	24%	95.2% (active)
C/C=C1\CC(C)(CC)C(C#N)(C#N)C(N)=C1C#N (stereo not given)	0%	-9%	-5.9%	-3%	0%	10.5%	2%	-4%	-4.35%	-9%	-3%	3.35%	-3%	-2%	50.9%	0%	-9%	-28.7%
CCc1cccc(C)c1N1C(=O)C(=O)C(c2nc3ccccc3o2)/C(=N\NS(=O)(=O)c2ccc(C)cc2)C1=O (stereo not given)	7%	0%	-6.6%	15%	34%	14.2%	6%	2%	4.4%	8%	-2%	36%	8%	14%	6.6%	5%	15%	0.25%
O=C(c1ccc(Cl)cc1)C1N=NCC1c1ccccc1 (stereo not given)	3%	33%	-2.2%	9%	52%	22.8%	4%	50%	29.2%	4%	59%	12.8%	4%	85% (active)	87% (active)	-8%	53%	43%
